AmpC no deterg – blocks E. coli AmpC beta-lactamase in detergent-free assay; AmpC nitrocefin hydrolysis, absorbance 480 nm, 0.0001% Triton; Potency, µM (highest dose often 57.1 µM), for inactives: top-dose activity change, negative = inhibition, hits mostly inhibitors; 0.52% of 330,000 active;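 note: plate controls were no compound for no effect and no enzyme for full effect; nearly all actives have a fitted effect of over 20% in size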
Target sequence (P00811 whole entry, looked up): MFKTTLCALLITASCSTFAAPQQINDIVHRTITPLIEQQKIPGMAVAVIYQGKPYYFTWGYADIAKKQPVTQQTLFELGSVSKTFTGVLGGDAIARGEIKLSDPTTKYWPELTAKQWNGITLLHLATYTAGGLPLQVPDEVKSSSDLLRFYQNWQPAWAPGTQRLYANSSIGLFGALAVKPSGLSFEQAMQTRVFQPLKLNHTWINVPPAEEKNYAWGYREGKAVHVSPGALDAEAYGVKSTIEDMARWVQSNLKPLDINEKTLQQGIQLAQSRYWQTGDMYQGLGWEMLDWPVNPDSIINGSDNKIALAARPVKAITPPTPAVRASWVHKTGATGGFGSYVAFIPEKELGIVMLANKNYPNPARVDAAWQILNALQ
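AmpC (5.3 nM in the dispensed reagent) in 20 mM phosphate pH 7.0 with 0.01% (detergent screen) or 0.0001% Triton X-100 was preincubated with compounds for 15 min at room temperature. Nitrocefin was then added from an 800 uM solution, and hydrolysis was followed at 480 nm.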
AmpC detergent – inhibitors of E. coli AmpC beta-lactamase with detergent; P00811; AID 485294; Potency, µM (series often up to 114 µM), for the others: at the top dose activity change, negative = inhibition, hits mostly inhibitors; AmpC hydrolysis of nitrocefin, absorbance 480 nm, 0.01% Triton; 0.041% of 370,000 active;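 note: 0% = no-compound wells and -100% = no-enzyme wells; nearly all actives have a fitted effect of over 25% in size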
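AmpC (5.3 nM in the dispensed reagent) in 20 mM phosphate pH 7.0 with 0.01% (detergent screen) or 0.0001% Triton X-100 was preincubated with compounds for 15 min at room temperature. Nitrocefin was then added from an 800 uM solution, and hydrolysis was followed at 480 nm.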
AMA1-RON2 inh – disrupts binding of P. falciparum AMA1 to RON2; Potency, µM (top dose mostly 58.2 µM), for the others: at the highest dose activity change, negative = inhibition, most hits filed as inhibitors; 0.2% of 360,000 active; AlphaScreen AMA1-biotinylated RON2 peptide binding;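 note: 0% = vehicle wells and -100% = peptide control; nearly all actives have a fitted effect of over 45% in size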
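AMA1 (3D7) with his tag at 25 nM final met compounds first, then biotinylated RON2 peptide at 25 nM; detection used donor plus acceptor beads, 10 µg/mL apiece, read by AlphaScreen after 30 min at room temperature.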
Vaccinia mCherry – vaccinia inhibition (mCherry reporter). Vaccinia virus mCherry reporter infection, fluorescence. Potency, µM (series often up to 36.5 µM), for the others: at the top dose activity change, negative = inhibition, most hits filed as inhibitors. 0.63% of 310,000 active. AID 720579; calls by dose curve; tested in A549 cells; note: % is set by controls: 0 for no effect and ±100 for the full control effect; nearly all actives have a fitted effect of over 35% in size
SARS PLP yeast – SARS-CoV PLP inhibition in yeast; S. cerevisiae expressing SARS-CoV PLpro, growth rescue; Potency, µM (highest dose often 32.9 µM), for the others: at the highest dose activity, positive = growth rescue, most hits filed as activators; 0.19% of 330,000 active; calls by dose curve; note: 0% is about no effect; nearly all actives have a fitted effect of over 55% in size
VACV Venus inh – vaccinia inhibition (Venus reporter); Potency, µM (series often up to 36.5 µM), for the others: at the highest dose activity change, negative = inhibition, hits mostly inhibitors; AID 720580; Vaccinia virus Venus reporter expression, fluorescence; 0.46% of 330,000 active; calls by dose curve; tested in A549 cells; note: % is set by controls: 0 for no effect and ±100 for the full control effect; nearly all actives have a fitted effect of over 30% in size
* marks the source's active call; other numbers are inactive results; i = inactive; ? = inconclusive; . = no result given. The list is not random: actives were taken first. Their share in the collection is about 1.3%. Unless noted, calls come from the whole dose curve; as a rule, active = well fitted curve in the direction sought with a large enough effect; inconclusive = small, poorly fitted or top-dose-only effect, or another doubt; inactive = no such curve, though single readings can be large; an effect the other way counts as inactive or inconclusive. Potency is the fitted concentration of half-maximal effect.

SMILES | AmpC no deterg | AmpC detergent | AMA1-RON2 inh | Vaccinia mCherry | SARS PLP yeast | VACV Venus inh
Cn1nnnc1Sc1ncnc2scc(-c3ccc(F)cc3)c12 | -18% | 3% | 1% | 10µM* | -1% | ?
CCCOc1cccc(C(=O)Nc2cccnc2)c1 | -8% | ? | -4% | 14µM* | -5% | -13%
COc1ccccc1/C=N/NC(=O)c1cccc(OC(F)(F)C(F)F)c1 | -33% | -8% | 0% | -18% | -10% | -2%
N#CCc1ccc(C(=O)c2ccccc2F)s1 | 0.79µM* | -3% | -5% | . | 0% | 2%
COc1ccc2nc(C)cc(Nc3ccc(N4CCN(C)CC4)cc3)c2c1 | 1% | -6% | -11% | ? | 1% | 10µM*
COc1ccc(Cn2c(O)c(/C=N/NC(=O)c3ccncc3)c(=O)[nH]c2=O)cc1 | -50% | -1% | 44% | -16% | 10% | -23%
COc1ccc(-c2csc(NC(C)c3nc4cc(Cl)c(N5CCCCC5)cc4n3CCCO)n2)cc1 (stereo not given) | . | . | 47% | 8.9µM* | . | ?
COc1cc2nc(N3CCCN(C)CC3)nc(NC3CCCCC3)c2cc1OC | . | . | . | -19% | . | ?
COc1cccc(-c2sc3ccccc3c2-c2ccc(OCCN(C)C)cc2)c1 | 141% | . | ? | 14µM* | -6% | ?
COc1ccc(N2CCN(C(=O)c3cn(C)c(=O)c4c3c3ccccc3n4C)CC2)cc1 | 153% | -5% | -28% | . | 10% | .
O=C(NNC(=O)C12CC3CC(CC(C3)C1)C2)c1ccccc1F | -8% | -10% | -6% | -9% | 1% | -9%
Cc1ccccc1-c1cc2nc(NCc3ccc(N(C)C)cc3)n(C)c(=O)c2s1 | . | . | 18µM* | ? | . | -15%
COc1ccc(OCCN2CCC(C(=O)NC(c3ccccc3)c3ccc4ccccc4n3)CC2)cc1 (stereo not given) | . | . | 15% | -30% | . | -20%
CCOc1ccc(OCC)c(NC(=O)Nc2ccc3c(c2)N(C)C(=O)CS3)c1 | 1.1µM* | ? | ? | 4% | -5% | -22%
O=C(Nc1ccc2oc(-c3ccncc3)nc2c1)c1ccc([N+](=O)[O-])o1 | -18% | -13% | -21% | 10µM* | -10% | ?
CCOC(=O)c1[nH]c2ccc(OC)cc2c1NC(=O)c1nonc1C | -11% | ? | 0% | . | 4% | ?
OCCN(Cc1cccnc1)Cc1ccccn1 | . | . | 14µM* | -20% | . | -5%
CCC1(C2CCN(C(=O)c3ccc(C)cc3C)CC2)NC(=O)N(CCc2scnc2C)C1=O (stereo not given) | . | . | . | i | . | -22%
Cc1c2cnccc2c(C)c2c1oc1ccccc12 | . | . | 33% | ? | . | ?
COc1ccc(C=CC(=O)c2ccc(OC)c(OC)c2)cc1O | . | . | -9% | ? | . | 10µM*
COc1ccc(-n2nnnc2SCC(=O)N2CCOCC2)cc1 | 0.89µM* | ? | -9% | i | -3% | -5%
Cc1ccccc1C1(CC(=O)N2CCCCC2C)CC(=O)N(Cc2cccnc2)C1=O (stereo not given) | . | . | . | -10% | . | 3%
C=CC(C)(C)c1c(O)c(CC=C(C)C)c(O)c2c(=O)c3ccc(O)c(O)c3oc12 | . | . | 67% | 8.9µM* | . | ?
CC1=C([N+](=O)[O-])C(c2ccccc2)C2=C(N1)c1ccccc1C2=O (stereo not given) | -42% | 4% | ? | 13µM* | -25% | ?
CC[N+]1(CC(=O)c2ccc(Cl)cc2)CCCCC1 | . | . | . | i | . | -18%
SMILES | AmpC no deterg | AmpC detergent | AMA1-RON2 inh | Vaccinia mCherry | SARS PLP yeast | VACV Venus inh
N#Cc1c(NC(=O)c2cc3nc(-c4ccc(Br)cc4)cc(C(F)(F)F)n3n2)sc2c1CCCC2 | . | 4% | . | -11% | . | -8%
CN(C)c1ccc(/C=C/c2ccnc3c(Cl)cccc23)cc1 | . | . | . | -5% | . | 27%
Fc1ccc2[nH]c3c(N4CCN(c5ccccc5)CC4)ncnc3c2c1 | -57% | -1% | -18% | ? | -15% | ?
O=C(c1cnsn1)N1CCOc2ccc(C(O)C(c3ccccc3)c3ccccc3)cc2C1 (stereo not given) | . | . | . | -11% | . | -19%
CCOC(=O)COc1cc(-n2c(=S)[nH]c3ccccc3c2=O)c(Cl)cc1Cl | 18µM* | ? | 34% | 1% | 3% | -13%
CCN(CC)c1ccc(N=Cc2ccccc2[N+](=O)[O-])cc1 | -23% | ? | 18µM* | ? | 14% | ?
Cc1ccc(N=Cc2ccc(N(C)C)cc2)cc1 | -12% | ? | -3% | . | 4% | 3.5µM*
CC1(C)Oc2ccc3ccc(=O)oc3c2C[C@H]1O[C@@H]1O[C@H](CO)[C@@H](O)[C@H](O)[C@H]1O | -8% | . | -4% | i | 1% | -2%
CC(C)Cn1c(SC(C)C(=O)NCC2CCCO2)nc2ccc(Cl)cc2c1=O (stereo not given) | -10% | ? | 17% | . | -3% | .
CCCCN1C(=O)/C(=C/C=C2\SCCN2C)SC1=S | ? | -5% | 10µM* | 2% | -12% | 34%
S=C1CSc2ccccc2N1 | -24% | -4% | 10% | -28% | -1% | -9%
Nc1ccc2c(c1)C(=O)c1ccccc1-2 | . | . | -18% | ? | . | -17%
O=C(NNC(=O)C12CC3CC(CC(C3)C1)C2)c1ccccc1O | -3% | 7% | 72% | 10µM* | ? | ?
CC[C@@H](C)[C@H](NC(=O)OC(C)(C)C)c1nnc(S(=O)(=O)Cc2cc(C)ccc2C)o1 | ? | 11µM* | 22% | . | -23% | ?
Nc1nc(-c2ccc(-c3ccccc3)cc2)cs1 | -24% | -1% | 3% | ? | -28% | ?
COc1ccc(CNCCC(c2ccc(OC)cc2)c2ccccc2OC)cc1 (stereo not given) | 1% | -2% | 5% | i | -2% | -26%
COc1ccc(NC(=O)Cn2nnc(-c3ccccc3N)n2)cc1OC | -4% | -8% | -4% | 0% | 0% | -22%
CCCN(CC1CC1)S(=O)(=O)c1ccc(S(N)(=O)=O)cc1 | 0.5µM* | ? | -8% | -15% | 2% | -12%
O=C(N[C@@H](Cc1ccccc1)C(=O)CCl)OCc1ccccc1 | -19% | -14% | 0% | 10µM* | . | 10µM*
CC(=O)/C(C#N)=C1\NC(=O)C(Cc2ccc(C)c(C)c2)S1 (stereo not given) | -26% | -6% | -1% | 16µM* | -17% | 95%
Cc1oc(-c2cccc(Cl)c2)nc1CN1CCC(C(=O)NCc2ccc(F)cc2)CC1 | . | 7% | . | -16% | . | -9%

High-throughput results (PubChem BioAssay)
